Screening data deposited in PubChem BioAssay by SRMLSC.
PMK inhibit = blocks S. pneumoniae phosphomevalonate kinase. inhibition, % at 10 µM. hit rate 0.49% among 65,000. purified PMK, PK/LDH-coupled NADH absorbance 340 nm;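 active = top-ranked compounds by inhibition in the single 10 µM screen, taking a fixed number of the strongest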;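 note: 0% = full reaction with DMSO carrier and 100% = background rate without enzyme reaction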
DPM-DC inhibit = inhibitors of Streptococcus pneumoniae diphosphomevalonate decarboxylase. hit rate 0.49% among 65,000. AID 556. calls only at 10 µM. purified DPM-DC, PK/LDH coupled NADH fluorescence;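 active = the 320 compounds with the highest percent inhibition in the single-dose primary screen, excluding strongly autofluorescent ones, cut at about 32% in these data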;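 note: kinetic rate of NADH fluorescence loss reporting ADP formed by the decarboxylase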
NADH enzymes = blocks coupling enzymes of NAD/NADH assays. coupled PK/LDH NADH assays, four targets. IC50, µM (top dose mostly 10 µM), inactives show top-dose inhibition. hit rate 0.02% among 65,000. AID 774;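 active = single-dose screening hits from any of four coupled enzyme assays that gave an IC50 when retested across doses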;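 note: the DPM-DC format reads NADH fluorescence rather than 340 nm absorbance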
Spn MK inh = inhibitors of Streptococcus pneumoniae mevalonate kinase; AID 555; inhibition, % at 10 µM; hit rate 0.48% among 65,000; purified MK, PK/LDH-coupled NADH absorbance 340 nm;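 active = ranked among the strongest by inhibition in the single 10 µM screen, a fixed top-ranked set picked for dose follow-up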
Fluor 339 460 = intrinsic fluorescence of library compounds, ex339/em460 – biochemical, MLSMR library, data from DPM-DC assay, artefact control, profiling panel; compound autofluorescence, ex339/em460 nm, NADH buffer; hits give high values; 1 = no-compound wells, NADH background; fluorescence fold increase at 10 µM; hit rate 5.5% among 65,000; AID 709;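 active = at 10 µM, mean starting fluorescence two-fold or more over control wells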;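 note: signal is the first read of a kinetic run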
A340 absorber = absorbance at 340 nm; compound absorbance at 340 nm, fold over control; fold change at 10 µM; 65,000 tested, under 10 active;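 active = at 10 µM dose, initial 340 nm absorbance at least 2 fold that of control wells; inactive = change under 2 fold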;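 note: initial absorbance extrapolated from kinetic A340 decline of NADH oxidation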
Active calls of the source: *; i = inactive; x = no result given; + = active, no number. An excerpt weighted towards active compounds, which were near 6.5% of everything screened.

SMILES | PMK inhibit | DPM-DC inhibit | NADH enzymes | Spn MK inh | Fluor 339 460 | A340 absorber
Cc1cc(C)n(-c2nc(NCCCO)c3c4c(sc3n2)CCCC4)n1 | 7 | i | 8% | 0 | 2.6* | 1.1
Cc1cc(NS(=O)(=O)c2ccc(NC(=O)C(C)Oc3ccc4c(C)cc(=O)oc4c3)cc2)no1 (configuration not stated) | 6 | i | 10% | 9 | 2* | 1.1
Cc1ccc2c(c1)C(N1CCCC1=O)CC(c1ccco1)N2 (configuration not stated) | 0 | i | 1% | 5 | 2.6* | 1
Nc1c(S(=O)(=O)c2cccc(Cl)c2)c2nc3ccccc3nc2n1CCN1CCOCC1 | 10 | x | 8% | 5 | 3.9* | 1.1
O=C(CN(Cc1ccc2c(c1)OCO2)C(=O)CSc1nc2ccccc2o1)NC1CCCCC1 | 13 | i | 6% | 5 | 1.1 | 0.98
CC(C)(O)P(C)(=O)c1ccccc1 (configuration not stated) | 14 | + | 23% | 7 | 0.5 | 0.99
COC(=O)c1sc2cnccc2c1N | 12 | x | 7% | 1 | 5.1* | 1
COc1ccc(S(=O)(=O)C(C#N)c2nc3ccccc3nc2N2CCCCC2)cc1 (configuration not stated) | 0 | i | 11% | 12 | 1.8 | 1.1
Cc1cccc(-n2nnc(C(=O)NCc3ccccn3)c2N)c1 | 8 | i | 6% | 4 | 0.84 | 0.97
O=C(COc1ccc(Cl)cc1)Nc1ccc2oc(-c3ccncc3)nc2c1 | 13 | x | 9% | 4 | 4.8* | 1
CC1(C)Cc2c(C#N)c(N3CCN(C(=O)c4ccco4)CC3)nc(Cc3ccccc3)c2CO1 | 7 | x | 11% | 15 | 2.2* | 1
Cc1ccc2cc(C#N)c(SCC(=O)NCc3ccco3)nc2c1 | 10 | i | 5% | 5 | 1.2 | 1
COc1ccc(NC(=O)c2oc3ccccc3c2NC(=O)COc2ccccc2OC)c(OC)c1 | 7 | x | 5% | 2 | 5* | 1.1
CCOC(=O)Cc1c(C)c2c(O)cc(O)cc2oc1=O | 0 | x | 4% | 5 | 2.4* | 1.1
O=C(Nc1ccc(Cc2ccncc2)cc1)c1ccco1 | 1 | i | 1% | 3 | 1.1 | 0.98
CCN(CCCNS(=O)(=O)c1ccc2c(c1)CCN2C(C)=O)c1cccc(C)c1 | 5 | i | 3% | 5 | 1.1 | 1
COc1ccc(-c2nc(C#N)c(NCC3CCCO3)o2)cc1OC (configuration not stated) | 0 | x | 4% | 8 | 3.9* | 1.1
Cc1cc(NC(=O)c2cc3nc4c(c(C(F)(F)F)n3n2)CCc2ccccc2-4)no1 | 23 | x | 16% | 8 | 2.2* | 1.1
COc1cc(CN2CCC(C(=O)N3CCN(c4ccccc4F)CC3)CC2)ccc1O | 0 | i | 2% | 6 | 1.9 | 1.1
CCOC(=O)c1[nH]c2cc(OC)c(OC)cc2c1NC(=O)CN1CCN(C)CC1 | 0 | x | 4% | 7 | 3.6* | 1.1
CCn1nnc(NC(=O)c2cccnc2)n1 | 9 | i | 6% | 9 | 1.1 | 0.98
COc1ccc(NC(=O)N2CCCC(c3nc(-c4ccc(C(C)C)cc4)no3)C2)cc1 (configuration not stated) | 10 | i | 6% | 8 | 1.1 | 0.99
CC1(C)Oc2ccc(NC(=O)C3COc4ccccc4O3)cc2O1 (configuration not stated) | 10 | i | 5% | 5 | 1.1 | 1
Cc1nc2ccccc2c(=O)n1/N=C/c1cccnc1 | 0 | i | 1% | 4 | 1 | 1.1
COCCCNC(CC(=O)Nc1ccc(N(C)C)cc1)C(=O)O (configuration not stated) | 15 | i | 8% | 0 | 1 | 1
SMILES | PMK inhibit | DPM-DC inhibit | NADH enzymes | Spn MK inh | Fluor 339 460 | A340 absorber
O=C1NC(c2cccs2)Nc2ccccc21 (configuration not stated) | 0 | x | 1% | 4 | 2.5* | 1
CCCOc1ccc2[nH]cc(C(=O)O)c(=O)c2c1 | 15 | i | 11% | 10 | 1.3 | 1
O=c1[nH]c2ccccc2cc1-c1noc(-c2cccnc2)n1 | 6 | x | 7% | 8 | 4.2* | 1.1
O=C(Nc1nnc(-c2cccs2)o1)c1cccc(C(F)(F)F)c1 | 8 | i | 3% | 0 | 1.1 | 1.1
CCOC(=O)Cc1c(C)nc2cc(-c3ccc(Cl)cc3)[nH]n2c1=O | 0 | i | 0% | 1 | 1.5 | 1.1
CNC(=O)c1ccsc1NC(=O)c1ccc(Cl)s1 | 0 | i | 5% | 6 | 1.1 | 1.1
